Bioassay records: PubChem BioAssay, Pan Lab, Icahn School of Medicine at Mount Sinai
ROC1-CUL1 inh: human ROC1-CUL1 E3 ligase inhibition. in vitro K48 di-Ub FRET, acceptor:donor ratio, 45 min. inhibition, % at 10 µM. 140,000 tested, 0.6% active; in the data active = inhibition above about 25%
Target sequence (P62877 whole entry, looked up): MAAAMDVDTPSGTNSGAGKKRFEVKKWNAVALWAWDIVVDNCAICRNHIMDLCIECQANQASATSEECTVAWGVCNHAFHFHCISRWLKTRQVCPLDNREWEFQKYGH
Target sequence (Q13616 whole entry, looked up): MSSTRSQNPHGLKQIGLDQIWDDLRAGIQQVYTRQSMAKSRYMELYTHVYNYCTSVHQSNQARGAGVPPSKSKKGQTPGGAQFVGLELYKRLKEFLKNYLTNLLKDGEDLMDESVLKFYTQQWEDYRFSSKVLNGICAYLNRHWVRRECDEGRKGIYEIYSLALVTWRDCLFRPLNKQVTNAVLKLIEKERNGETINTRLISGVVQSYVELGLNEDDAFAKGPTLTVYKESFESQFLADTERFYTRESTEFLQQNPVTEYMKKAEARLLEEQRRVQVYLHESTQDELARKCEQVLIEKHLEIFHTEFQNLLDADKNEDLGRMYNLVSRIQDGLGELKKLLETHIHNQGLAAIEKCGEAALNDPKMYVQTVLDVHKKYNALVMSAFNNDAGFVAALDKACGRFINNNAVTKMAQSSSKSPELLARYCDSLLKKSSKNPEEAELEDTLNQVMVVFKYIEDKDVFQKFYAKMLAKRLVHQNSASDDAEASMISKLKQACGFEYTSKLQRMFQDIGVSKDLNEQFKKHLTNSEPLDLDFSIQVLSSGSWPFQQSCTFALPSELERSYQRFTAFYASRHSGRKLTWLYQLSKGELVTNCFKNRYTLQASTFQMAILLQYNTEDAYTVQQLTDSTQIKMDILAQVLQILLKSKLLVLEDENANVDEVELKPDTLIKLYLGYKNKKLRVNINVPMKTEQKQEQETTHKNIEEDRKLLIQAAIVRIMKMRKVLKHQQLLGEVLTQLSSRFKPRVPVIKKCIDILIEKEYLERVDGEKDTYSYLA
* marks the source's active call; other numbers are inactive results. Shown is part of a subset that was picked to be rich in hits.

SMILES	ROC1-CUL1 inh
CN1CCN(CC(O)COc2ccc(CN(C)CCC3CCOCC3)cc2)CC1 (stereo not given)	10
CCCOc1ccc([N+](=O)[O-])cc1NCC(=O)O	-2
COC(=O)c1c(C)sc(-c2c(-c3cccc(OC)c3)[nH]c3c2c(=O)[nH]c(=O)n3C)c1O	24
O=C(Nc1ccccc1C(=O)N1CCCCC1)c1ccc(Cl)cc1	3
Cc1cc(S(N)(=O)=O)cnc1N	1
CC1C(=NC(=O)CSc2nc(-c3ccccc3)c(-c3ccccc3)o2)C(=O)N(c2ccccc2)N1C (stereo not given)	52*
CCOc1cc(CNc2ccc(O)cc2)cc(Br)c1OCc1ccccc1	4
O=[N+]([O-])c1ccc(N=Cc2cc3c(cc2[N+](=O)[O-])OCO3)c(Br)c1	7
COc1cc(/C=c2\sc3n(c2=O)C(c2ccccc2)C2=C(N=3)c3ccccc3CC2)cc(OC)c1O (stereo not given)	5
COc1cc2c(cc1OC)/C(=C/CC1(C)C(=O)CCC1=O)CCS2	13
CSc1ccc(C2C(C(=O)OC(C)C)=C(C)N=c3s/c(=C\c4cccs4)c(=O)n32)cc1 (stereo not given)	9
CCn1cc(CNC(=O)C(Sc2ccccc2)c2ccccc2)cn1 (stereo not given)	5
Cc1cccc(N2NC(=O)/C(=C/c3ccc(-c4ccc(Cl)c(C(=O)O)c4)o3)C2=O)c1	3
Cc1cnc(C)c(-c2ccc3c(c2)CC(CNC(=O)CCC2CCCCC2)O3)n1 (stereo not given)	-7
CC1(C)CC(=O)C(C2(O)C(=O)c3ccccc3C2=O)C(=O)C1	-15
O=c1/c(=C\c2cccs2)sc2n1C(c1cccc(F)c1)C1=C(N=2)c2ccccc2CC1 (stereo not given)	2
Cc1cc(C)nc(-n2[nH]c(-c3cccc4ccccc34)cc2=O)n1	7
CCOc1cc(/C=C2\SC(=Nc3ccc(Cl)cc3)NC2=O)cc(Cl)c1OCC(=O)O	96*
Cn1c(CN2CCCCC2)nc2ccccc21	4
COC(=O)c1cc(-c2ccc(/C=C3/C(=O)NN(c4cccc(Br)c4)C3=O)o2)ccc1Cl	5
CN(C)c1ccc(-n2cccc2/C=C2\C(=O)NC(=S)N(c3ccc(Br)cc3)C2=O)cc1	7
Cc1sc2nc(SCC(=O)c3ccc(O)c(O)c3)[nH]c(=O)c2c1C	67*
CC(C)Oc1ccccc1/C=C1\C(=O)NC(=S)N(c2cccc(F)c2)C1=O	-13
Cc1cccc(N2C(=O)C(=Nc3ccc(S(N)(=O)=O)cc3)C(Cl)C2=O)c1C (stereo not given)	2
CC(C)c1ccc(S(=O)(=O)N2CCN(S(C)(=O)=O)CC2)cc1	4
SMILES	ROC1-CUL1 inh
O=C1Nc2ccc(Br)cc2/C1=C/c1cc(O)c(O)c(Br)c1	66*
CCCNC(=O)c1ccc2c(c1)OCCO2	13
O=C(c1ccc(N2CCC(NCc3cccc(OC(F)(F)F)c3)CC2)cc1)N1CCOCC1	5
COC(=O)c1c(NC(=O)C2CCC2)sc2c1CCC(c1ccccc1)C2 (stereo not given)	-6
CC1=NN(c2ccc(C)cc2)C(O)C1 (stereo not given)	75*
CCOc1c(Cl)cc(C(=O)Nc2ccccc2C(F)(F)F)cc1Cl	3
CC(C)CNC(=O)c1coc(COc2cccc3cccnc23)n1	6
O=C(Nc1cccc(Cl)c1)Nc1c(F)c(F)c(F)c(F)c1F	-2
O=C(Oc1ccc(Br)cc1Br)C1CC1	2
c1ccc2cc(N3CCCCC3)ncc2c1	65*
O=C1NN(c2ccccc2)C(=O)/C1=C/c1cn(CCCOc2ccc(Cl)cc2)c2ccccc12	-3
CC1=NOC(=O)/C1=C\c1ccc(-c2cc(Cl)ccc2Cl)o1	97*
CCN(CC)c1ccc(/C=C2\N=C(c3ccccc3)OC2=O)cc1	32*
O=C(/C=C/c1ccccc1)Nc1cccc(N2CCCC2)c1	-3
O=[N+]([O-])c1ccc(CSc2nc3ccccc3s2)o1	4
O=C(CSc1nc2ccccc2n1Cc1ccc(Cl)cc1)N/N=C\c1cc(Br)ccc1O	-10
C=C(C)[C@H]1CCC(C)(C)C(=O)[C@@H]1C#N	11
Nc1ccccc1C(=O)Nc1cccc(Cl)c1	10
COc1ccc(OC)c(-c2nc(CN3CCN(c4cnccn4)CC3)c(C)o2)c1	-4
COc1ccc(OC)c(/C=C2\CC(C)C/C(=C\c3cc(OC)ccc3OC)C2=O)c1 (stereo not given)	0
CCC(c1ccccc1)c1n[nH]c2c1CN(C(=O)c1cnn(CC)c1)CC2 (stereo not given)	10
Cc1ccc(N2C(=O)c3cccc4c([N+](=O)[O-])ccc(c34)C2=O)c(C)c1	-3
CCc1ccccc1-n1c(C)cc(/C=C2\C(=O)NC(=O)N(c3cccc(C)c3)C2=O)c1C	7
Oc1ccc(NCc2ccccc2OCc2ccc(Cl)cc2)cc1	7
O=C(CSC(=S)N1CCCCC1)c1ccc([N+](=O)[O-])cc1	-9
SMILES	ROC1-CUL1 inh
CC(C)COc1ccc(CC2=NC(=O)N(Cc3ccc(Br)cc3)C2=O)cc1	3
COc1ccc(-c2nn3c(Cc4ccccc4C)nnc3s2)cc1OC	-3
CC(=O)c1ccc(NC(=S)N2CCN(c3ccccc3F)CC2)cc1	0
CCOc1cc(/C=C2\SC(=Nc3cccc(C(=O)O)c3)NC2=O)c(Br)cc1OCC(=O)Nc1ccc(C)cc1	97*
CCCCOc1ccc(C(NC(=O)CCCC)NC(=O)CCCC)cc1OC	-3
CCCCNC(=O)c1cc2nc(-c3ccc(F)cc3)cc(C(F)(F)F)n2n1	-3
COC(=O)c1cccc(-c2ccc(/C=C3/C(=O)NN(c4ccc(C)cc4)C3=O)o2)c1	15
O=C1NN(c2cccc(Br)c2)C(=O)/C1=C\c1cccc(OC(=O)c2cccs2)c1	87*
Cc1cccc(OCCOc2c(Cl)cc(Cl)cc2/C=C2\C(=O)NN(c3ccccc3)C2=O)c1	98*
Oc1c(Br)cc(Br)nc1Br	2
OC1CCCN(c2ncccc2CNCc2cccn2-c2cccnc2)C1 (stereo not given)	-1
CCCCOC(=O)c1cccc(NC(=O)COc2ccc3c(C)cc(=O)oc3c2)c1	10
O=C1NN(c2ccc(F)c(Cl)c2)C(=O)/C1=C/c1ccc(-c2cccc(Cl)c2)o1	-8
COC(=O)C1C2(C)N=c3s/c(=C\c4cc(Cl)cc(Cl)c4O)c(=O)n3C3c4ccccc4OC312 (stereo not given)	41*
COc1ccc(S(=O)(=O)Nc2ccc(O)c3ccccc23)cc1	-6
COc1cc(/C=C2\SC(=Nc3cc(C)cc(C)c3)NC2=O)cc(Br)c1O	8
O=C1NN(c2cccc(Cl)c2)C(=O)/C1=C\c1ccc(-c2ccc(Br)cc2C(=O)O)o1	80*
CN1CCc2cc(CNC(=O)C3CCN(c4ccccc4)C3=O)ccc21 (stereo not given)	-2
O=C1NC(=S)N(c2ccc(Br)cc2)C(=O)/C1=C/c1cn(CC(=O)N2CCCc3ccccc32)c2ccccc12	-10
CN1C(=O)C(Cc2cc(Cl)ccc2O)=NC1=S	27*
CN(Cc1ccccc1)C1(C(=O)NCCc2cnn(C)c2)Cc2ccccc2C1	-7
CCOc1ccc(C2CC(=O)n3nc(C4C5CC6CC(C5)CC4C6)nc3S2)cc1 (stereo not given)	16
Cc1cccc(N2C(=O)/C(=C/c3cccn3-c3ccc(Cl)cc3)C(=O)NC2=S)c1C	-2
O=C1/C(=C/c2ccoc2)CCC/C1=C\c1ccoc1	97*
CN(C)c1ccc(/C=C2/N=C(C3CCCCC3)OC2=O)cc1	-5
O=C(CSc1ccc2ccccc2n1)N/N=C/c1cccc2ccccc12	0
COCc1ccc(CN2CCC(CO)(Cc3ccccc3Cl)CC2)o1	7
